For 40 molecules, Potency and activity change, negative = cytotoxicity results are on record in PubChem BioAssay (Tox21).

Each structure is given as a SMILES string. Values joined by “and” are separate entries in the source; they are usually repeats but may differ in a detail not shown here. Identical values can stand only once. Inconclusive results are not listed. Entries that show only a call come without a potency. Active and inactive are the calls of the source. Calls come from the whole dose curve; as a rule, active = well fitted cell-killing curve with a large enough effect in the repeat runs; inconclusive = weak or mixed curves, or effect the other way; inactive = flat fitted curve, though single readings scatter.
Potency is the fitted concentration of half-maximal effect.

The nature of this test: qHTS assay to identify small molecule agonists of the TGF-beta/Smad signaling pathway - cell viability counter screen (AID 1346829). For activity change, negative = cytotoxicity: top concentration of the series differs between compounds. Note: nearly all actives have a fitted effect of over 45% in size. The conditions noted are these: SBE-bla HEK293T viability, CellTiter-Glo luminescence, 5 h; series mostly up to 76.8 µM. An excerpt:
National Center for Advancing Translational Sciences [NCATS]
NIH Chemical Genomics Center [NCGC]
U.S. Environmental Protection Agency [EPA]
National Institutes of Environmental Health Sciences [NIEHS]
National Toxicology Program [NTP]
U.S. Food and Drug Administration [FDA]
Transforming growth factor beta (TGF-beta) superfamily consists of a large number of structurally related dimeric proteins that act as hormones or local mediators in regulating a wide range of biological functions. This superfamily includes TGF-betas themselves, the bone morphogenetic proteins (BMPs) and the activins. These ligands induce oligomerization of serine/threonine receptor kinases and phosphorylate the cytoplasmic signaling molecules of Smad protein family. CellSensor SBE-bla HEK 293T cell line (Life Technologies, Carlsbad, CA), responsive to TGF-beta was used to screen Tox21 10K compound library for identification of agonists/antagonists of the Smad signaling pathway. This cell line contains a beta-lactamase reporter gene under control of the Smad binding element (SBE) stably integrated into HEK 293T cells. Also cytotoxicity of the compounds was tested in parallel by measuring the cell viability using CellTiter-Glo assay system in the same wells.
Tox21 Assay Protocol Summary:
SBE-bla HEK 293T cells were dispensed at 4,000/well in 6 uL of assay medium into black wall/clear-bottom 1536-well plates using a Multidrop Combi (ThermoFisher Scientific, Waltham, MA) dispenser. After the assay plates were incubated at 37 C and 5% CO2 for an overnight, 23 nL of compounds dissolved in DMSO, positive controls or DMSO only was transferred to the assay plate by a Pintool station (Kalypsys, San Diego, CA). The assay plates were incubated at 37 C and 5% CO2 for 5 hr. One uL of LiveBLAzer B/G FRET substrate (Life Technologies) was added using a Flying Reagent Dispenser (FRD, Aurora Discovery, San Diego, CA) and the plates were incubated at room temperature for 2 hr. Fluorescence intensity (405 nm excitation, 460 nm and 530 nm emissions) was measured using an Envision plate reader (PerkinElmer, Shelton, CT). For cytotoxicity read, 4 uL of CellTiter-Glo reagent (Promega Corporation, Madison, WI) was added to each well of the assay plates using FRD. After 30min incubation at room temperature, the luminescence intensity was measured using ViewLux plate reader (PerkinElmer).
As to `CCOC(=O)c1cncn1C(C)c1ccccc1` (stereo not given), the Potency entry was “inactive”.

For the molecule `CC(C)(c1ccccc1)c1cc(-n2nc3ccccc3n2)c(O)c(C(C)(C)c2ccccc2)c1`, the Potency entry is “inactive”.

For `CCCCC(CC)CO[N+](=O)[O-]` (stereo not given), the Potency entry is “inactive”.

With `FC(F)OC(F)(F)C(F)Cl` (stereo not given), the Potency entry is “inactive”.

For the molecule `CC(C)(C)OOC(C)(C)CCC(C)(C)OOC(C)(C)C`, the Potency result is “inactive”.

Turning to `CCCCCCCCCCCCN(C)C`, the Potency result was “inactive”.

As to `C[C@H]1[C@@H]2Cc3ccc(O)cc3[C@@]1(C)CCN2C`, the Potency entry was “inactive”.

For `O=CC=O`, the Potency result was “inactive”.

In the case of `CC(C)C1(C)N=C(c2ncccc2C(=O)O)NC1=O` (stereo not given), the Potency entry is “inactive”.

In the case of `CCCC[N+](CCCC)(CCCC)CCCC`, the Potency entry is “inactive”.

Turning to `COc1ccccc1N1CCNCC1`, the Potency result is “inactive”.

With `O=C(O)C(F)(F)C(F)(F)C(F)(F)C(F)(F)C(F)(F)C(F)(F)C(F)(F)C(F)(F)F`, the Potency result was “inactive”.

For the molecule `CC(C)(C)NCC(O)c1cc(Cl)c(N)c(C(F)(F)F)c1` (stereo not given), the Potency result was “inactive”.

Turning to `OCC1CO1` (stereo not given), the Potency result was “inactive”.

As for `CCCN(CCC)c1c([N+](=O)[O-])cc(C(C)C)cc1[N+](=O)[O-]`, the Potency result was “inactive”.

Consider `CCCCC#N`, for which the Potency result is “inactive”.

As for `CC(O)CN1CCN(CC(=O)[O-])CCN(CC(=O)[O-])CCN(CC(=O)[O-])CC1.[Gd+3]` (stereo not given), the Potency result is “inactive”.

In the case of `Nc1cccc2ccccc12`, the Potency result was “inactive”.

`COP(=O)(OC)OC(Br)C(Cl)(Cl)Br` (stereo not given): the Potency entry is “inactive”.

For `Clc1ccc2ccccc2c1`, the Potency result was “inactive”.

Consider `CCCCCCCCCCCC[N+](C)(C)CCOc1ccccc1`, for which the Potency was 55 µM (active) and 26.8 µM (active).

For `O=C(O)c1ccc(=O)[nH]c1`, the Potency result was “inactive”.

Regarding `OCCCl`, the Potency entry was “inactive”.

`COc1cc(CC(C)N)c(OC)cc1Br` (stereo not given): the Potency entry is “inactive”.

In the case of `COCc1cnc(C2=NC(C)(C(C)C)C(=O)N2)c(C(=O)O)c1` (stereo not given), the Potency result was “inactive”.

On to `O=C1NC(=O)C(=O)C(=O)N1`, for which the Potency entry was “inactive”.

For the molecule `CN1CC[C@]23c4c5ccc(O)c4O[C@H]2[C@@H](O)C=C[C@H]3[C@H]1C5`, the Potency result is “inactive”.

Turning to `CON(C)C(=O)Nc1ccc(Cl)cc1`, the Potency entry was “inactive”.

With `C[C@@H]1C[C@@H]([C@H](O)CC2CC(=O)NC(=O)C2)C(=O)[C@@H](C)C1`, the Potency entry is “inactive”.

With `CCCC[N+]1(C)[C@@H]2CC(OC(=O)[C@H](CO)c3ccccc3)C[C@H]1[C@@H]1O[C@@H]12` (stereo not given in full), the Potency result is “inactive”.

As to `CCOc1cccc(C2(N3CCN(c4ccccc4)CC3)CCC(C)CC2)c1` (stereo not given), the Potency entry is “inactive”.

Take `CCCCCCCCCCCCN=C(N)N`: the activity change, negative = cytotoxicity was -9.54% [at 2.72 µM] (inactive).

As for `Oc1cccc(Cl)c1`, the Potency entry was “inactive”.

Turning to `Cc1ccccc1`, the Potency result was “inactive”.

With `Clc1ccccc1`, the Potency result was “inactive”.

With `CC(C)(C#N)C(C)(C)C#N`, the Potency entry was “inactive”.

In the case of `Nc1ccccc1C(=O)OCC(O)CO` (stereo not given), the Potency result was “inactive”.

Turning to `CCCN(CCOc1c(Cl)cc(Cl)cc1Cl)C(=O)n1ccnc1`, the Potency entry is “inactive”.

As to `CN(C1CCCCC1)C1CCCCC1`, the Potency entry was “inactive”.

With `O=C(CCl)CCl`, the Potency entry was “inactive”.
